{
  "source": "PubChem BioAssay (NCI)",
  "note": "Values joined by “and” are separate entries in the source; they are usually repeats but may differ in a detail not shown here. Equal values may be shown once. This is part of a sample that, as a whole, favours compounds with a hit. Of some 83,000 tested, about 20% had one in any assay.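 Values shown are percent growth following 48 h exposure of cells in 96-well plates to a single concentration of compound; below 10 was considered active.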 Active and inactive are the calls of the source.",
  "data": [
    {"system": "HL-60(TB) leukemia", "test": "NCI-60 one-dose screen, 48 h (100 = growth as untreated, 0 = no growth, -100 = all killed)", "settings": "10 µM unless noted", "values": [
      {"smiles": "CC1(C)CC[C@]2(C(=O)O)CC[C@]3(C)C(=CCC4[C@@]5(C)C[C@@H](O)[C@@H]6OC(c7ccc(F)cc7)OC[C@@]6(C)C5CC[C@]43C)C2C1", "note": "(stereo not given in full)", "growth": "3.11% (active)"},
      {"smiles": "CCCn1c(NC(=O)c2cccc(C(N)=O)c2)nc2cc(CN3CCCCC3)ccc21", "growth": "91.4% (inactive)"},
      {"smiles": "COc1ccc(-c2cc(C)nc3[nH]c(=O)sc23)cc1", "growth": "75.6% (inactive)"},
      {"smiles": "Cc1cc(C(F)(F)F)ccc1C(=O)Nc1sc2c(c1C#N)CCC(=O)C2", "growth": "-14.5% (active)"},
      {"smiles": "COc1ccc2[nH]c(=O)c(CSc3nccc(-c4ccc(Cl)cc4)n3)cc2c1", "growth": "29.3% (inactive)"},
      {"smiles": "O=c1nc(-c2ccccc2)cc(-c2cc3ccccc3nc2Cl)[nH]1", "growth": "-34.7% (active)"},
      {"smiles": "O=C(COc1ccc(NC(=O)Nc2ccc(Cl)cc2)cc1)N/N=C/c1ccccc1", "growth": "45.8% (inactive)"},
      {"smiles": "C#C[C@]1(O)CC[C@H]2[C@@H]3CC=C4c5sc(Nc6ccc(C(F)(F)F)cn6)nc5CC[C@]4(C)[C@H]3CC[C@@]21C", "growth": "1.27% (active)"},
      {"smiles": "COc1cc(CNC(=O)/C=C/c2ccc3c(c2)OCO3)ccc1OCc1cn(-c2ccc([N+](=O)[O-])cc2)nn1", "growth": "97% (inactive)"},
      {"smiles": "Oc1ccc(/C=C2\\CCCc3cc4ccc(O)cc4[o+]c32)c(O)c1", "growth": "33.4% (inactive)"},
      {"smiles": "Cc1cc(=O)oc2cc(OCCCCOc3ccc(/C=C/C(=O)Nc4ccc(F)c(Cl)c4)cc3)ccc12", "growth": "97.6% (inactive)"},
      {"smiles": "COC(=O)c1ccc(-c2c(-c3ccccc3)c(F)c3oc(C(=O)OC)c(N)c3c2-c2ccccc2)cc1", "growth": "105% (inactive)"},
      {"smiles": "Cc1ccn2c(C(=O)c3ccccc3)cc(-c3cc(-c4ccc(N(C)C)cc4)c(C#N)c(N)n3)c2c1", "growth": "95.1% (inactive)"},
      {"smiles": "CC(=O)Nc1cccc(-n2c(COc3ccc(Br)cc3)nc3ccccc32)c1", "growth": "113% (inactive) and 103% (inactive)"},
      {"smiles": "COc1ccc(/C=C/c2nc3ccccc3nc2Nc2cccc(C)c2)cc1", "growth": "92.8% (inactive)"},
      {"smiles": "Cn1cc(-c2cc(N)n3nc(-c4cn(C)c5ncc(Br)cc45)cc3n2)c2cc(Br)cnc21", "growth": "-71.2% (active)"},
      {"smiles": "CCOC(=O)C1=C(N)N(c2ccccc2)C2=C(C(=O)CC(C)(C)C2)C1c1ccc([N+](=O)[O-])cc1", "note": "(stereo not given)", "growth": "92.9% (inactive)"},
      {"smiles": "O=C(CCl)Nc1ccc(C(=O)/C=C/c2cc3ccccc3nc2Cl)cc1", "growth": "-17.4% (active) and 30.5% (inactive)"},
      {"smiles": "C=CC(=O)Nc1ccc(C)c(Oc2ccc(Cl)cc2)c1", "growth": "54% (inactive)"},
      {"smiles": "COc1ccc2c(c1)c(/C=N/Nc1ccc3ccccc3n1)cn2C", "growth": "-57.7% (active)"},
      {"smiles": "C=CC(=O)Nc1ccc(C(=O)/C=C/c2ccc(N(C)C)cc2)c(O)c1", "growth": "1.03% (active)"},
      {"smiles": "CS(=O)(=O)Nc1ccc(-c2ccc3c(c2)ncn3-c2ccc(NC(=O)Nc3ccc(Br)cc3)cc2)cc1", "growth": "-42% (active)"},
      {"smiles": "CCCCOc1ccc(NC(=O)c2sc3nc(C)ccc3c2N)cc1", "growth": "46.8% (inactive)"},
      {"smiles": "COc1cc(/C=C/C(=O)c2ccc(S(=O)(=O)NCCNc3nc(N(C)C)nc(N4CCOCC4)n3)cc2)cc(OC)c1OC", "growth": "-64.8% (active)"},
      {"smiles": "COc1ccc(-n2c(SCC(=O)NNS(=O)(=O)c3ccccc3)nc3ccc(Cl)cc3c2=O)cc1", "growth": "107% (inactive)"},
      {"smiles": "O=C(CSc1nnc(-c2c[nH]c3ccccc23)n1-c1ccccc1)c1ccccc1", "growth": "87.2% (inactive)"},
      {"smiles": "Cc1ccc(C(=O)Nc2cc(-n3cnc(F)c3)cc(C(F)(F)F)c2)cc1C#Cc1cnc2cccnn12", "growth": "23.5% (inactive)"},
      {"smiles": "COc1ccc(C(=O)C[n+]2cccc3c4ccccc4ccc32)cc1", "growth": "22% (inactive)"},
      {"smiles": "O=C1/C(=C/C2=Cc3ccccc3OC2)SC(=S)N1c1ccccc1F", "growth": "87.9% (inactive)"},
      {"smiles": "O=C(c1ccc([N+](=O)[O-])c([N+](=O)[O-])c1O)n1[nH]c(=O)c2ccccc2c1=O", "growth": "44.6% (inactive)"},
      {"smiles": "Cc1ccc2c(c1)C(=O)/C(=C/c1c[nH]c3ccccc13)S2", "growth": "14.9% (inactive)"},
      {"smiles": "C=C1CCC2C3(C)COC(c4ccccc4)OC3CCC2(C)C1CC(NCc1ccccc1)C1=CCOC1=O", "note": "(stereo not given)", "growth": "43.6% (inactive)"},
      {"smiles": "O=c1[nH]c2ccccc2cc1CSc1ccc(Nc2nccc(-c3ccc(Cl)cc3)n2)cc1", "growth": "74.8% (inactive)"},
      {"smiles": "S=C(NCCc1ccccc1)Nc1ccc(OCc2nc3ccc(Cl)cc3[nH]2)cc1", "growth": "11.6% (inactive)"},
      {"smiles": "O/N=C(\\CSc1nnc(-c2c[nH]c3ccccc23)n1-c1ccccc1)c1ccc(Br)cc1", "growth": "-36.3% (active)"}
    ]}
  ]
}
